{"source": "PubChem BioAssay AID434927", "about": "(Sanford-Burnham Center for Chemical Genomics, 2010)", "biological_target": "Intestinal-type alkaline phosphatase (Homo sapiens) (UniProt P09923)", "sequence (P09923 whole entry, looked up)": "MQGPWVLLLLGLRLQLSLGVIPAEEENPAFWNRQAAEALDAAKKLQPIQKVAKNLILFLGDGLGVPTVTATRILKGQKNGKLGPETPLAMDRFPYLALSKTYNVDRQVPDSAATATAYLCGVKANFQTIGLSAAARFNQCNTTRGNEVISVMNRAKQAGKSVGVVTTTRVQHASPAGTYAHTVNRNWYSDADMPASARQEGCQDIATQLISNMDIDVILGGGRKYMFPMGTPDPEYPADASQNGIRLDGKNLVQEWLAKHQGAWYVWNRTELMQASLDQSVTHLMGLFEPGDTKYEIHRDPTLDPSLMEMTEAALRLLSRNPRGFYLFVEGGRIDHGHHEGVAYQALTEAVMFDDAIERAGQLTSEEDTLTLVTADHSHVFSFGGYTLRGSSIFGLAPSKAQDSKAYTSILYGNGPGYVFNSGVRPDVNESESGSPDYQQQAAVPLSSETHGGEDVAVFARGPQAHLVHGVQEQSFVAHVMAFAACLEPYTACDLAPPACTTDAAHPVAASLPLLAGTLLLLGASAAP", "test": "human IAP inhibitors, confirmation, biochemical, luminescence, single concentration, uHTS hits (AID 434927);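 also: plate controls were DMSO wells with enzyme for no effect and wells lacking enzyme for full effect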", "settings": "purified human IAP, CDP-Star luminescence, 30 min; at 8.3 µM; hits give high values", "note": "Active and inactive are the calls of the source.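 The calls were made as follows: active = inhibition above about 23% in any of six single-dose repeats (limit read from the data); inactive = the rest.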", "data": [{"smiles": "COC(=O)Cn1cc(/C=C2\\C(=O)NC(=O)N(c3ccccc3)C2=O)c2ccccc21", "values": [{"measurement": "inhibition", "result": "33.9% (active)"}]}]}
